Test results reported in PubChem BioAssay (Tox21).
Unmarked numbers belong to inactive results. Results filed as inconclusive are left out. A call without a number means that no potency is given here. Calls of active or inactive are those of the source. Calls come from the whole dose curve; as a rule, active = well fitted curve in the direction sought with a large enough effect in the repeat runs; inconclusive = weak or mixed curves; inactive = no such curve, though single readings can be large; an effect the other way counts as inactive or inconclusive.

Assays:
[1] = qHTS RealTime-Glo MT Cell Viability Assay in HepG2 cells - 40 hour (AID 1224870); note: nearly all actives have a fitted effect of over 50% in size
In short: (§1)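 Real-time viability: cells seeded at 600 per well together with NanoLuc and cell-permeant prosubstrate, compounds added after 5 h incubation. Luminescence tracked at 0, 8, 16, 24, 32 and 40 h of exposure.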

[2] = A CellTox Green Cytotoxicity Assay to monitor cytotoxicity in HEK293 cells - 40 hour (AID 1224871); note: nearly all actives have a fitted effect of over 45% in size
In short: (§2)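 Fluorescence intensity, read at 0, 8, 16, 24, 32 and 40 h of compound treatment, reflected dye binding to DNA of dead HEK293 cells; compounds (23 nL, DMSO) were added 5 h after plating cells with reagent.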

[3] = qHTS RealTime-Glo MT Cell Viability Assay in HepG2 cells - 8 hour (AID 1224873); note: nearly all actives have a fitted effect of over 55% in size
In short: as §1

[4] = A CellTox Green Cytotoxicity Assay to monitor cytotoxicity in HEK293 cells - 24 hour (AID 1224875); note: series mostly up to about 77 µM; nearly all actives have a fitted effect of over 45% in size
In short: as §2

[5] = A CellTox Green Cytotoxicity Assay to monitor cytotoxicity in HepG2 cells - 16 hour (AID 1224876); note: nearly all actives have a fitted effect of over 45% in size
In short: (§3)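 Using 1536-well format, dye-containing HepG2 suspension was seeded, allowed 5 h at 37 C/5% CO2, dosed by pintool with compounds, positive and negative controls, and imaged for fluorescence across 40 h.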

[6] = qHTS RealTime-Glo MT Cell Viability Assay in HepG2 cells - 32 hour (AID 1224877); note: nearly all actives have a fitted effect of over 55% in size
In short: (§4)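 HepG2 cells were seeded at 600 cells/well together with NanoLuc luciferase and a cell-permeant prosubstrate, preincubated 5 h at 37 C/5% CO2, then pin-dosed with compounds in DMSO. Nonlytic luminescence from viable cells was read at each time point.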

[7] = A CellTox Green Cytotoxicity Assay to monitor cytotoxicity in HepG2 cells - 24 hour (AID 1224878); note: nearly all actives have a fitted effect of over 45% in size
In short: as §3

[8] = qHTS RealTime-Glo MT Cell Viability Assay in HEK293 cells - 0 hour (AID 1224880)
In short: (§5)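 Viable HEK293 cells reduce a cell-permeant prosubstrate; the product diffuses out and is consumed by NanoLuc in the medium to give light. Compounds went in after a 5 h incubation and plates were read over the treatment course.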

[9] = A CellTox Green Cytotoxicity Assay to monitor cytotoxicity in HEK293 cells - 32 hour (AID 1224881); note: nearly all actives have a fitted effect of over 40% in size
In short: as §2

[10] = A CellTox Green Cytotoxicity Assay to monitor cytotoxicity in HepG2 cells - 0 hour (AID 1224882); note: nearly all actives have a fitted effect of over 35% in size
In short: as §3

[11] = A CellTox Green Cytotoxicity Assay to monitor cytotoxicity in HepG2 cells - 32 hour (AID 1224883); note: nearly all actives have a fitted effect of over 50% in size
In short: as §3

[12] = A CellTox Green Cytotoxicity Assay to monitor cytotoxicity in HEK293 cells - 8 hour (AID 1224884); note: nearly all actives have a fitted effect of over 35% in size
In short: as §2

[13] = qHTS RealTime-Glo MT Cell Viability Assay in HepG2 cells - 16 hour (AID 1224885); note: nearly all actives have a fitted effect of over 50% in size
In short: as §4

[14] = A CellTox Green Cytotoxicity Assay to monitor cytotoxicity in HEK293 cells - 16 hour (AID 1224888); note: nearly all actives have a fitted effect of over 35% in size
In short: as §2

[15] = qHTS RealTime-Glo MT Cell Viability Assay in HepG2 cells - 0 hour (AID 1224889); note: nearly all actives have a fitted effect of over 50% in size
In short: as §4

[16] = qHTS RealTime-Glo MT Cell Viability Assay in HEK293 cells - 40 hour (AID 1224874); conditions: RealTime-Glo luminescence; max response: hits give low values; note: nearly all actives have a fitted effect of over 50% in size; note: potency is the fitted concentration of half-maximal effect
In short: as §5

[17] = A CellTox Green Cytotoxicity Assay to monitor cytotoxicity in HepG2 cells - 40 hour (AID 1224879); note: nearly all actives have a fitted effect of over 40% in size
In short: as §3

[18] = qHTS RealTime-Glo MT Cell Viability Assay in HEK293 cells - 24 hour (AID 1224886); note: nearly all actives have a fitted effect of over 50% in size; note: potency is the fitted concentration of half-maximal effect
In short: (§6)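 HEK293 cells were seeded at 600 cells/well together with NanoLuc luciferase and cell-permeant prosubstrate, preincubated 5 h at 37 C/5% CO2, then given compound in DMSO by pintool. Luminescence from viable-cell prosubstrate reduction was read repeatedly over 40 h.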

[19] = qHTS RealTime-Glo MT Cell Viability Assay in HEK293 cells - 8 hour (AID 1224887); note: nearly all actives have a fitted effect of over 50% in size; note: potency is the fitted concentration of half-maximal effect
In short: as §5

[20] = qHTS RealTime-Glo MT Cell Viability Assay in HEK293 cells - 16 hour (AID 1224872); note: nearly all actives have a fitted effect of over 50% in size; note: potency is the fitted concentration of half-maximal effect
In short: as §6

O=C(OCCCCCOC(=O)c1ccccc1)c1ccccc1
Potency [1]: inactive | Potency [2]: inactive | outcome [3]: inactive | Potency [4]: inactive | Potency [5]: inactive | Potency [6]: inactive | Potency [7]: inactive | Potency [8]: inactive | Potency [9]: inactive | Potency [10]: inactive | Potency [11]: inactive | Potency [12]: inactive | outcome [13]: inactive | Potency [14]: inactive | Potency [15]: inactive

OCCCO
Potency [1]: inactive | Potency [2]: inactive | outcome [3]: inactive | max response [16]: 16.2% | Potency [4]: inactive | Potency [5]: inactive | Potency [6]: inactive | Potency [7]: inactive | Potency [17]: inactive | Potency [9]: inactive | Potency [10]: inactive | Potency [11]: inactive | outcome [13]: inactive | Potency [18]: inactive | Potency [19]: inactive | Potency [14]: inactive | Potency [15]: inactive

CCCCCO
Potency [2]: inactive | Potency [20]: inactive | outcome [3]: inactive | max response [16]: 1.46% | Potency [4]: inactive | Potency [5]: inactive | Potency [6]: inactive | Potency [7]: inactive | Potency [17]: inactive | Potency [8]: inactive | Potency [9]: inactive | Potency [10]: inactive | Potency [11]: inactive | Potency [12]: inactive | outcome [13]: inactive | Potency [19]: inactive | Potency [14]: inactive | Potency [15]: inactive

CCCCOc1ccc(N)cc1
Potency [1]: inactive | Potency [2]: inactive | outcome [3]: inactive | Potency [4]: inactive | Potency [5]: inactive | Potency [6]: inactive | Potency [7]: inactive | Potency [17]: inactive | Potency [8]: inactive | Potency [9]: inactive | Potency [10]: inactive | Potency [11]: inactive | Potency [12]: inactive | Potency [19]: inactive | Potency [14]: inactive | Potency [15]: inactive

CC(C)=CCC/C(C)=C/C=N/O
Potency [1]: inactive | Potency [20]: inactive | outcome [3]: inactive | max response [16]: -25.1% | Potency [5]: inactive | Potency [6]: inactive | Potency [7]: inactive | Potency [17]: inactive | Potency [8]: inactive | Potency [10]: inactive | Potency [11]: inactive | outcome [13]: inactive | Potency [18]: inactive | Potency [15]: inactive

Nc1ccc(F)cc1F
Potency [1]: inactive | Potency [2]: inactive | outcome [3]: inactive | max response [16]: -13.8% | Potency [4]: inactive | Potency [5]: inactive | Potency [6]: inactive | Potency [7]: inactive | Potency [17]: inactive | Potency [9]: inactive | Potency [10]: inactive | Potency [11]: inactive | Potency [12]: inactive | Potency [18]: inactive | Potency [19]: inactive | Potency [14]: inactive | Potency [15]: inactive

COc1cc(CNC(=O)CCCC/C=C/C(C)C)ccc1O
Potency [2]: inactive | Potency [20]: 4.25 µM (active) | outcome [3]: inactive | Potency [16]: 8.48 µM (active) | Potency [4]: inactive | Potency [5]: inactive | Potency [6]: inactive | Potency [7]: inactive | Potency [17]: inactive | Potency [8]: inactive | Potency [9]: inactive | Potency [10]: inactive | Potency [11]: inactive | Potency [12]: inactive | Potency [18]: 4.77 µM (active) | Potency [19]: 2.39 µM (active) | Potency [14]: inactive | Potency [15]: inactive

S=c1[nH][nH]c(=S)s1
Potency [1]: inactive | Potency [2]: inactive | outcome [3]: inactive | Potency [4]: inactive | Potency [5]: inactive | Potency [6]: inactive | Potency [7]: inactive | Potency [9]: inactive | Potency [10]: inactive | Potency [11]: inactive | Potency [12]: inactive | outcome [13]: inactive | Potency [19]: inactive | Potency [14]: inactive | Potency [15]: inactive

O=C(O)c1ccccc1-n1cc(C(=O)O)c(=O)c2cc(Nc3c(F)cc(F)cc3Cl)c(Cl)cc21
Potency [2]: inactive | Potency [20]: inactive | outcome [3]: inactive | max response [16]: 0.656% | Potency [4]: inactive | Potency [5]: inactive | Potency [6]: inactive | Potency [7]: inactive | Potency [17]: inactive | Potency [8]: inactive | Potency [9]: inactive | Potency [10]: inactive | Potency [11]: inactive | Potency [12]: inactive | outcome [13]: inactive | Potency [18]: inactive | Potency [19]: inactive | Potency [14]: inactive | Potency [15]: inactive

Nc1cccc2c(=O)[nH][nH]c(=O)c12
Potency [1]: inactive | Potency [2]: inactive | outcome [3]: inactive | Potency [4]: inactive | Potency [5]: inactive | Potency [6]: inactive | Potency [7]: inactive | Potency [17]: inactive | Potency [8]: inactive | Potency [9]: inactive | Potency [10]: inactive | Potency [11]: inactive | Potency [12]: inactive | outcome [13]: inactive | Potency [18]: inactive | Potency [19]: inactive | Potency [14]: inactive | Potency [15]: inactive

CC1=C(C)C(=O)C(CCCCC#CCCCC#CCO)=C(C)C1=O
Potency [1]: inactive | Potency [2]: inactive | Potency [16]: 0.674 µM (active) | Potency [4]: inactive | Potency [5]: inactive | Potency [7]: inactive | Potency [17]: inactive | Potency [10]: inactive | Potency [11]: inactive | Potency [18]: 0.601 µM (active) | Potency [19]: 0.535 µM (active) | Potency [14]: inactive | Potency [15]: inactive

CCC(C(=O)O)c1ccc(N2Cc3ccccc3C2=O)cc1 (stereo not drawn)
Potency [1]: inactive | Potency [2]: inactive | outcome [3]: inactive | Potency [4]: inactive | Potency [5]: inactive | Potency [6]: inactive | Potency [7]: inactive | Potency [8]: inactive | Potency [9]: inactive | Potency [10]: inactive | Potency [11]: inactive | outcome [13]: inactive | Potency [18]: inactive | Potency [19]: inactive | Potency [14]: inactive | Potency [15]: inactive

CC(O)CN (stereo not drawn)
Potency [2]: inactive | Potency [20]: inactive | outcome [3]: inactive | max response [16]: 1.55% | Potency [4]: inactive | Potency [5]: inactive | Potency [6]: inactive | Potency [7]: inactive | Potency [17]: inactive | Potency [8]: inactive | Potency [9]: inactive | Potency [10]: inactive | Potency [11]: inactive | Potency [12]: inactive | Potency [18]: inactive | Potency [19]: inactive | Potency [14]: inactive | Potency [15]: inactive

Clc1cccc(C(c2ccc3nc[nH]c3c2)n2ccnc2)c1 (stereo not drawn)
Potency [1]: inactive | Potency [2]: inactive | outcome [3]: inactive | Potency [4]: inactive | Potency [5]: inactive | Potency [6]: inactive | Potency [7]: inactive | Potency [17]: inactive | Potency [8]: inactive | Potency [9]: inactive | Potency [10]: inactive | Potency [11]: inactive | Potency [12]: inactive | outcome [13]: inactive | Potency [19]: 3.38 µM (active) | Potency [14]: inactive | Potency [15]: inactive

COc1cccc([C@H](O)C2CCN(CCc3ccc(F)cc3)CC2)c1OC
Potency [1]: inactive | Potency [2]: inactive | outcome [3]: inactive | Potency [4]: inactive | Potency [5]: inactive | Potency [6]: inactive | Potency [7]: inactive | Potency [8]: inactive | Potency [9]: inactive | Potency [10]: inactive | Potency [11]: inactive | Potency [12]: inactive | outcome [13]: inactive | Potency [19]: inactive | Potency [14]: inactive | Potency [15]: inactive

O=c1[nH][nH]c2ccccc12
Potency [1]: inactive | Potency [2]: inactive | outcome [3]: inactive | Potency [4]: inactive | Potency [5]: inactive | Potency [6]: inactive | Potency [7]: inactive | Potency [17]: inactive | Potency [8]: inactive | Potency [10]: inactive | Potency [11]: inactive | Potency [12]: inactive | outcome [13]: inactive | Potency [19]: inactive | Potency [14]: inactive | Potency [15]: inactive
